Test results from PubChem BioAssay (EPA / NIEHS).
The source made the active and inactive calls. The calls were made as follows: active = hit-call score of the fitted dose curve at least 0.9, where 1 is the maximum; inactive = score below 0.9.

Key:
[1] = ATG_ISRE_CIS: Attagene CIS-FACTORIAL HepG2 Assay for human Interferon Regulatory Factor 1 (IRF1) binding to an Interferon-Stimulated Response Element (ISRE) (AID 2282948); conditions: HepG2 ISRE cis-reporter (Attagene), mRNA transcription readout; actives raise or lower the signal
How it was run: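 Uses HepG2 liver cells transfected with cis-regulated reporters and measures mRNA 24 h post-dosing through RT-PCR, primer-extension labelling and capillary electrophoresis, with DMSO as negative control.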

[2] = ATG_M_32_CIS: Attagene CIS-FACTORIAL HepG2 Assay for M32 Transcription Factor (Internal Marker) (AID 2282949); conditions: HepG2 Attagene cis-factorial M32 reporter, mRNA; actives raise or lower the signal;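 also: background control marker of the multiplexed CIS panel rather than a real target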
How it was run: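 Transient MRTU transfection of HepG2; 24 h compound treatment; TriZol RNA, oligo(dT) RT, reporter PCR, 6-FAM primer extension, HpaI cut, CE. Gain/loss of signal vs DMSO.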

[3] = ATG_M_06_CIS: Attagene CIS-FACTORIAL HepG2 Assay for M06 Transcription Factor (Internal Marker) (AID 2282950); conditions: HepG2 Attagene CIS-FACTORIAL M06 internal marker reporter; actives raise or lower the signal
How it was run: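 HepG2 cells transiently transfected with cis-regulated multiple reporter transcription units were exposed to chemical for 24 h; reporter mRNA was quantified by RT-PCR, 6-FAM primer labelling, HpaI digestion and capillary electrophoresis, fitted bidirectionally against DMSO.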

[4] = target: Hypoxia-inducible factor 1-alpha (Homo sapiens) (UniProt Q16665); assay: ATG_HIF1a_CIS: Attagene CIS-FACTORIAL HepG2 Assay for human Hypoxia Inducible Factor 1 (HIF1A) (AID 2282951); conditions: HepG2 Attagene cis-factorial HIF1a reporter transcription; actives raise or lower the signal
Hypoxia-inducible factor 1-alpha (Homo sapiens), sequence (Q16665 whole entry, looked up): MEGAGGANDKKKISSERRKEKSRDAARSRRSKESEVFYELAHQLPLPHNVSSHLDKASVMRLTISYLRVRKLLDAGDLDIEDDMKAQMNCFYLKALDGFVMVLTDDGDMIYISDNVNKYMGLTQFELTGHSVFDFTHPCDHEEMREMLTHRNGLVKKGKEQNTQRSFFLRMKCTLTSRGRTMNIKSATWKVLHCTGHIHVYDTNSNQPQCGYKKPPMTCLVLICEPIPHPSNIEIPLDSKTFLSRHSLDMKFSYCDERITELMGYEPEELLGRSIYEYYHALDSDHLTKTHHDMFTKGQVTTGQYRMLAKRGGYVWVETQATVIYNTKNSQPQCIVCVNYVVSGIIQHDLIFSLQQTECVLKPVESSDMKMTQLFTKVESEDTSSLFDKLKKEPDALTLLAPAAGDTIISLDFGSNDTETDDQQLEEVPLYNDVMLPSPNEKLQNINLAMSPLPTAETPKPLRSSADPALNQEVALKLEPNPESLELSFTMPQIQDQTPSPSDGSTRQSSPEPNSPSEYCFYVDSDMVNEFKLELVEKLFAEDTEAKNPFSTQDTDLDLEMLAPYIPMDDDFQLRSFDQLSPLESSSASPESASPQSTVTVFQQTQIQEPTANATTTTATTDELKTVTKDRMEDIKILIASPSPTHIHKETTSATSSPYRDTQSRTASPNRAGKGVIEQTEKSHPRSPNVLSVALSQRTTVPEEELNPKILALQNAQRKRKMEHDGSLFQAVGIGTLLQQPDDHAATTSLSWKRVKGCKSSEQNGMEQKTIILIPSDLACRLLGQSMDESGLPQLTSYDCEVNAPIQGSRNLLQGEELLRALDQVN
How it was run: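 HepG2 cells transiently transfected with multiple cis-regulated reporter transcription units measure endogenous transcription factor activity. After 24 h exposure, reporter mRNA is quantified by RT-PCR with 6-FAM labelling, HpaI digestion and capillary electrophoresis. Bidirectional fitting against DMSO.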

[5] = target: Hepatocyte nuclear factor 6 (Homo sapiens) (UniProt Q9UBC0); assay: ATG_HNF6_CIS: Attagene CIS-FACTORIAL HepG2 Assay for human Hepatocyte Nuclear Factor 6 (HNF6) (AID 2282952); conditions: HepG2 Attagene cis-factorial HNF6 reporter transcription; actives raise or lower the signal
Hepatocyte nuclear factor 6 (Homo sapiens), sequence (Q9UBC0 whole entry, looked up, the tested form may be a part): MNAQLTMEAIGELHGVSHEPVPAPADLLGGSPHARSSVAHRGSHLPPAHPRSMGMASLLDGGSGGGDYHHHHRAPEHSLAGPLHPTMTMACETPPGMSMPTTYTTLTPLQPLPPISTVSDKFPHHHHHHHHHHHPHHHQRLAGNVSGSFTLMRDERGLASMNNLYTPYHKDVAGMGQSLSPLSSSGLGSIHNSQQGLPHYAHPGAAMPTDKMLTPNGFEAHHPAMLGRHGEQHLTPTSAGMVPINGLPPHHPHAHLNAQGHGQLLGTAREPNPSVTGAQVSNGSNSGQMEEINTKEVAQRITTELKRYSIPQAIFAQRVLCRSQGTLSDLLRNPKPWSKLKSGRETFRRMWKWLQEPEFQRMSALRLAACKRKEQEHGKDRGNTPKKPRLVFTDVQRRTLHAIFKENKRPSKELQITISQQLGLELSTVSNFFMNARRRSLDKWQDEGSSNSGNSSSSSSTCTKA
How it was run: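 Using cis-element reporters in HepG2 liver cells, the assay tracks endogenous factor-driven transcription 24 h post-dosing. Signal comes from 6-FAM-labelled, HpaI-digested RT-PCR fragments, with gain or loss scored against DMSO.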

[6] = target: Heat shock factor protein 1 (Homo sapiens) (UniProt Q00613); assay: ATG_HSE_CIS: Attagene CIS-FACTORIAL HepG2 Assay for human Heat Shock Transcription Factor 1 (HSE) (AID 2282953); conditions: HepG2 HSE cis-reporter, Attagene RNA transcription; actives raise or lower the signal
Heat shock factor protein 1 (Homo sapiens), sequence (Q00613 whole entry, looked up): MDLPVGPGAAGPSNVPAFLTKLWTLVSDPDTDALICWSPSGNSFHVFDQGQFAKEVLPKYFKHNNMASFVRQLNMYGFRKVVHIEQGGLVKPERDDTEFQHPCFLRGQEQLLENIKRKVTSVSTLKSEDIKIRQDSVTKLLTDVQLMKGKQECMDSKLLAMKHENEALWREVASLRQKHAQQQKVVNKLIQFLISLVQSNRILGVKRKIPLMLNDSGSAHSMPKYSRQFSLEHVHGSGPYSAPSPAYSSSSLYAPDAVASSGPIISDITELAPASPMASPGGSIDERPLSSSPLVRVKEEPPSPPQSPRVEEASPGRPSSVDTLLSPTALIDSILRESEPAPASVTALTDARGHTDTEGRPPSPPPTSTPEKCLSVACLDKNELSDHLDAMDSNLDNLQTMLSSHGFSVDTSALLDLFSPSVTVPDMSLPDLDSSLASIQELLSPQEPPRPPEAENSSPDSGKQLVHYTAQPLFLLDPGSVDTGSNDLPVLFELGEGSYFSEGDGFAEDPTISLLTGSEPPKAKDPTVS
How it was run: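 HepG2 cells transiently transfected with multiple reporter transcription units under cis-regulatory promoter control, measuring endogenous transcription factor activity. After 24 h chemical exposure, reporter mRNA quantified by RT-PCR, fluorescent labelling, HpaI digestion and capillary electrophoresis; bidirectional fit versus DMSO.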

[7] = ATG_MRE_CIS: Attagene CIS-FACTORIAL HepG2 Assay for human Metal Responsive Element (MRE) (AID 2282954); conditions: HepG2 MRE cis-reporter transcription, Attagene multiplex; actives raise or lower the signal
How it was run: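 Multiplexed cis-reporter assay in human HepG2 liver cells, 24 h incubation with test chemical. Reporter transcripts measured by RT-PCR and capillary electrophoresis; values from bidirectional curve fitting versus DMSO.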

[8] = ATG_PBREM_CIS: Attagene CIS-FACTORIAL HepG2 Assay for human Phenobarbital-responsive Enhancer Module (PBREM) (AID 2282955); conditions: HepG2 PBREM cis-reporter, Attagene multiplexed transcription; actives raise or lower the signal
How it was run: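 HepG2 cells transiently transfected with multiple cis-regulated reporter units measure endogenous transcription factor activity; 24 h compound exposure. Reporter mRNA quantified by RT-PCR, fluorescent labelling, HpaI digestion and capillary electrophoresis; bidirectional fit versus DMSO.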

[9] = target: Paired box protein Pax-6 (Homo sapiens) (UniProt P26367); assay: ATG_Pax6_CIS: Attagene CIS-FACTORIAL HepG2 Assay for human Paired Box 6 (PAX6) (AID 2282956); conditions: HepG2 CIS-FACTORIAL PAX6 reporter transcription, RNA readout; actives raise or lower the signal
Paired box protein Pax-6 (Homo sapiens), sequence (P26367 whole entry, looked up): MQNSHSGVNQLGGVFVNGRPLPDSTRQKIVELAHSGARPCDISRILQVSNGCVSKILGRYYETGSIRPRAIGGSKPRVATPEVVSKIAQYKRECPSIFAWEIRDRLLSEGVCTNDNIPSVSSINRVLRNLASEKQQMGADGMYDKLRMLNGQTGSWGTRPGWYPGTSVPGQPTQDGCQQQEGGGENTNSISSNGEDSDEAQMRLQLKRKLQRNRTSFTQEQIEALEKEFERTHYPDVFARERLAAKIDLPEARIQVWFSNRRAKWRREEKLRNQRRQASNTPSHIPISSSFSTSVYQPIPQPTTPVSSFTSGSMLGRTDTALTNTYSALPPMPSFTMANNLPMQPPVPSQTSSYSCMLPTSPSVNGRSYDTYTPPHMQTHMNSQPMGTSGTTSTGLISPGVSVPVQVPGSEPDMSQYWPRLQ
How it was run: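 DMSO-referenced bidirectional fits of reporter mRNA fluorescence; HepG2 with transient cis-promoter MRTUs, 24 h post-dose, RT-PCR plus capillary electrophoresis detection.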

[10] = ATG_PXRE_CIS: Attagene CIS-FACTORIAL HepG2 Assay for human Pregnane X Receptor Element (PXRE) (AID 2282957); conditions: HepG2 Attagene CIS-FACTORIAL PXRE reporter, mRNA; actives raise or lower the signal
How it was run: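 Using HepG2 transfected with multiple reporter transcription units, endogenous factor-driven transcription was scored as reporter mRNA after 24 h exposure.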

[11] = ATG_RORE_CIS: Attagene CIS-FACTORIAL HepG2 Assay for human RAR-related Orphan Receptor Element (RORE) (AID 2282959); conditions: HepG2 Attagene cis-factorial RORE reporter, mRNA; actives raise or lower the signal
How it was run: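 HepG2 cells carrying transiently transfected cis-regulated reporter units; RORE-driven reporter mRNA quantified 24 h post-dosing by RT-PCR, 6-FAM primer extension, HpaI digestion and capillary electrophoresis. Bidirectional fit versus DMSO.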

[12] = ATG_Sox_CIS: Attagene CIS-FACTORIAL HepG2 Assay for human SRY-box transcription factor (SOX) (AID 2282960); conditions: HepG2 Attagene cis-factorial SOX reporter, mRNA; actives raise or lower the signal
How it was run: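 HepG2 cells transiently transfected with multiple cis-regulated reporter units, then dosed for 24 h. Reporter mRNA quantified by RT-PCR, fluorescent labelling, HpaI digestion and capillary electrophoresis; bidirectional fit versus DMSO.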

[13] = target: Transcription factor Sp1 (Homo sapiens) (UniProt P08047); assay: ATG_Sp1_CIS: Attagene CIS-FACTORIAL HepG2 Assay for human Specificity Protein 1 (Sp1) (AID 2282961); conditions: HepG2 Sp1 cis-reporter transcription, actives raise or lower the signal
Transcription factor Sp1 (Homo sapiens), sequence (P08047 whole entry, looked up): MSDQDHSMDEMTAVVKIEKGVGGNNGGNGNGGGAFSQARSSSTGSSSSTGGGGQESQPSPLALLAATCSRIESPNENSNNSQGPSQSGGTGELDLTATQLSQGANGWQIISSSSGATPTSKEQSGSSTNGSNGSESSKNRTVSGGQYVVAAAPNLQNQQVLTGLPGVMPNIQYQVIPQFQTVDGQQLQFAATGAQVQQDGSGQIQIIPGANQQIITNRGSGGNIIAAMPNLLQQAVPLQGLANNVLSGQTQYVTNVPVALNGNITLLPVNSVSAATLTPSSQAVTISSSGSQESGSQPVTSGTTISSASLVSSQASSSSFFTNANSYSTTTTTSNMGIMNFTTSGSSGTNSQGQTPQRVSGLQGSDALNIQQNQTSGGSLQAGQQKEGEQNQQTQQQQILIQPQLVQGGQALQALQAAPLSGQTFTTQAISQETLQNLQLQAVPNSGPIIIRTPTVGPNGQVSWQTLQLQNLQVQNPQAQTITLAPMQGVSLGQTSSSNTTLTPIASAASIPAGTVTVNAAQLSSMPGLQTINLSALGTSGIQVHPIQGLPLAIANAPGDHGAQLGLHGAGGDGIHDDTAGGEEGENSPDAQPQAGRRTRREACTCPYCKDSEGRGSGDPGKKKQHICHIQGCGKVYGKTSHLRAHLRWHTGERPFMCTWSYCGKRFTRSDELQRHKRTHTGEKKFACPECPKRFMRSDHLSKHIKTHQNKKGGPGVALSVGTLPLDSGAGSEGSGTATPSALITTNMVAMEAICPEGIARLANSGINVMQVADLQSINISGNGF
How it was run: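 HepG2 cells transiently transfected with multiplexed cis-regulated reporter constructs, chemical exposure 24 h. Reporter mRNA quantified by RT-PCR with capillary electrophoresis; bidirectional fit relative to DMSO.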

[14] = ATG_SREBP_CIS: Attagene CIS-FACTORIAL HepG2 Assay for human Sterol Regulatory Element Binding (SREBP) (AID 2282962); conditions: HepG2 Attagene cis-factorial SREBP reporter, mRNA; actives raise or lower the signal
How it was run: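 In this cis-format assay, HepG2 liver cells express reporters controlled by promoter elements responsive to native transcription factors. Exposure lasts 24 h; reporter mRNA fluorescence from capillary electrophoresis gives the signal, fitted bidirectionally against DMSO.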

[15] = target: Signal transducer and activator of transcription 3 (Homo sapiens) (UniProt P40763); assay: ATG_STAT3_CIS: Attagene CIS-FACTORIAL HepG2 Assay for human Signal Transducer and Activator of Transcription 3 (STAT3) (AID 2282963); conditions: HepG2, Attagene cis-factorial STAT3 reporter transcription; actives raise or lower the signal
Signal transducer and activator of transcription 3 (Homo sapiens), sequence (P40763 whole entry, looked up): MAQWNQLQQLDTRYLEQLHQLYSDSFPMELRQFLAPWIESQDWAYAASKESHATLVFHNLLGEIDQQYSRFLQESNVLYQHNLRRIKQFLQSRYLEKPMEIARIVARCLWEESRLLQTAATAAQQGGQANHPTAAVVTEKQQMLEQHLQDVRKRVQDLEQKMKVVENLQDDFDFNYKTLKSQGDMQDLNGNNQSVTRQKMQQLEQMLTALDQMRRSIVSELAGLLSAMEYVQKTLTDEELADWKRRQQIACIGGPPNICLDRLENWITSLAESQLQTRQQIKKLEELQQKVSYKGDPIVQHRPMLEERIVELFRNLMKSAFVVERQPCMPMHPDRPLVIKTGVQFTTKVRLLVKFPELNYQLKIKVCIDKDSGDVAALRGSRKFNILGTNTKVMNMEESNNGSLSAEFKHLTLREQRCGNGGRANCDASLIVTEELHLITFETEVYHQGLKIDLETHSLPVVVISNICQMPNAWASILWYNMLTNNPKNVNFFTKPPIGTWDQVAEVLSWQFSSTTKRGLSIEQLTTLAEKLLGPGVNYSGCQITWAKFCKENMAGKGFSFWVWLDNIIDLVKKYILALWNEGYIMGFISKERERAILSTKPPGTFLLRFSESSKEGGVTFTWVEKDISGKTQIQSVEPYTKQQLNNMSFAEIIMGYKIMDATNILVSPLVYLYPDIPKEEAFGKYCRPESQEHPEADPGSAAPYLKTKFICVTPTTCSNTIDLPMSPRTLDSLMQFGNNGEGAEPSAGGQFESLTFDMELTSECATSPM
How it was run: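 Cis-factorial format: endogenous transcription factors in HepG2 drive transfected reporter units. After 24 h treatment, reporter RNA was reverse-transcribed, amplified, FAM-labelled and HpaI-digested before CE analysis; activity scored in both directions against DMSO.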

[16] = ATG_TA_CIS: Attagene CIS-FACTORIAL HepG2 Assay for human TA Basal Promoter (AID 2282964); conditions: HepG2 Attagene CIS-factorial TA basal promoter reporter; actives raise or lower the signal
How it was run: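 HepG2 cells transiently transfected with multiplexed cis-promoter reporter units, dosed 24 h. Reporter mRNA measured by RT-PCR, 6-FAM labelling, HpaI digestion and capillary electrophoresis; bidirectional fit versus DMSO baseline, serving as background control.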

[17] = ATG_TCF_b_cat_CIS: Attagene CIS-FACTORIAL HepG2 Assay for human T-Cell-Factor with beta-catenin (TCF/b-cat) (AID 2282965); conditions: HepG2 TCF/beta-catenin cis-reporter transcription, actives raise or lower the signal
How it was run: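 Endogenous TCF/LEF activity read as reporter transcript level via RT-PCR and capillary electrophoresis fluorescence in transfected HepG2, 24 h exposure; gain or loss of signal fitted against DMSO controls.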

[18] = ATG_TGFb_CIS: Attagene CIS-FACTORIAL HepG2 Assay for human Transforming Growth Factor (TGF) (AID 2282967); conditions: HepG2 Attagene CIS TGFb reporter, mRNA transcription; actives raise or lower the signal
How it was run: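 HepG2 cells transiently transfected with cis-promoter-driven multiplexed reporter units; 24 h compound exposure. Reporter mRNA measured by RT-PCR, 6-FAM labeling, HpaI digestion and capillary electrophoresis; bidirectional fit versus DMSO baseline.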

[19] = ATG_TAL_CIS: Attagene CIS-FACTORIAL HepG2 Assay for human TAL Basal Promoter (AID 2282966); conditions: HepG2 Attagene cis-factorial TAL promoter reporter; actives raise or lower the signal;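 also: background control endpoint measuring basal TAL promoter reporter mRNA not a specific factor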
How it was run: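 After 24 hours of chemical exposure, transfected HepG2 cells yielded RNA that was converted to 6-FAM-labelled, HpaI-digested reporter fragments for capillary electrophoresis. Values derive from bidirectional fitting against DMSO controls.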

[20] = ATG_PPRE_CIS: Attagene CIS-FACTORIAL HepG2 Assay for human Peroxisome Proliferator-activated Response Element (PPRE) (AID 2282958); conditions: HepG2 PPRE cis-element reporter, Attagene transcription factor profiling; actives raise or lower the signal
How it was run: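 HepG2 cells are transiently transfected with multiplexed cis-promoter reporter units to report endogenous PPAR activity. After 24 h dosing, reporter mRNA is read by RT-PCR and capillary electrophoresis. Fitting is bidirectional against DMSO.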

Measured: AC50

C=CCOC(F)(C(F)(F)F)C(F)(F)F
inactive: [1] | [2] | [3] | [4] | [5] | [6] | [7] | [8] | [9] | [10] | [11] | [12] | [13] | [14] | [15] | [16] | [17] | [18]

c1ccc2c(c1)Oc1ccccc1O2
inactive: [1] | [2] | [3] | [4] | [5] | [6] | [7] | [8] | [9] | [11] | [12] | [13] | [14] | [15] | [16] | [17] | [19] | [18]
active: [10] 75.9 µM

CC(C)[C@H](C(=O)OC(C#N)c1cccc(Oc2ccccc2)c1)c1ccc(OC(F)F)cc1 (stereo partly drawn)
active: [8] 1.18 µM | [10] 0.396 µM
inactive: [1] | [2] | [3] | [4] | [5] | [6] | [7] | [9] | [11] | [12] | [13] | [14] | [15] | [16] | [17] | [19] | [18]

O=C(NC(=O)c1c(F)cccc1F)Nc1cc(Cl)c(OC(F)(F)C(F)C(F)(F)F)cc1Cl (stereo not drawn)
inactive: [1] | [2] | [3] | [4] | [5] | [6] | [7] | [8] | [9] | [10] | [11] | [12] | [13] | [14] | [15] | [16] | [19] | [18]

CC(C)N(C(=O)CCl)c1ccccc1
active: [4] 8.65 µM | [6] 52.4 µM | [7] 44.6 µM | [9] 53.6 µM | [12] 48.2 µM | [13] 26.5 µM | [14] 33.4 µM | [18] 8.03 µM
inactive: [1] | [2] | [3] | [5] | [8] | [10] | [15] | [16] | [17] | [19]

CC(=O)C(F)(F)C(F)(F)F
inactive: [1] | [2] | [3] | [4] | [5] | [6] | [7] | [8] | [10] | [20] | [11] | [12] | [13] | [14] | [15] | [16] | [17] | [19] | [18]

N#Cc1ccc(Cl)cc1
inactive: [1] | [2] | [3] | [4] | [5] | [6] | [7] | [8] | [11] | [12] | [13] | [14] | [15] | [16] | [17] | [18]
active: [10] 54.6 µM
